# Data: PubChem BioAssay AID1347165 (National Center for Advancing Translational Sciences (NCATS), 2019)
# The whole screen tested about 220,000 compounds, of which about 5,700 (2.6%) were called active. Roughly 18% stayed inconclusive and do not appear here. Calls come from the whole dose curve; as a rule, active = well fitted inhibition curve with a large enough effect; inconclusive = small, poorly fitted or top-dose-only effect; inactive = no such curve, though single readings can be large or run the other way. The sample as a whole holds a higher share of actives than the screen did.
# Target: Lysine-specific demethylase 5B (Homo sapiens) (UniProt Q9UGL1)
# Sequence (Q9UGL1 whole entry, looked up): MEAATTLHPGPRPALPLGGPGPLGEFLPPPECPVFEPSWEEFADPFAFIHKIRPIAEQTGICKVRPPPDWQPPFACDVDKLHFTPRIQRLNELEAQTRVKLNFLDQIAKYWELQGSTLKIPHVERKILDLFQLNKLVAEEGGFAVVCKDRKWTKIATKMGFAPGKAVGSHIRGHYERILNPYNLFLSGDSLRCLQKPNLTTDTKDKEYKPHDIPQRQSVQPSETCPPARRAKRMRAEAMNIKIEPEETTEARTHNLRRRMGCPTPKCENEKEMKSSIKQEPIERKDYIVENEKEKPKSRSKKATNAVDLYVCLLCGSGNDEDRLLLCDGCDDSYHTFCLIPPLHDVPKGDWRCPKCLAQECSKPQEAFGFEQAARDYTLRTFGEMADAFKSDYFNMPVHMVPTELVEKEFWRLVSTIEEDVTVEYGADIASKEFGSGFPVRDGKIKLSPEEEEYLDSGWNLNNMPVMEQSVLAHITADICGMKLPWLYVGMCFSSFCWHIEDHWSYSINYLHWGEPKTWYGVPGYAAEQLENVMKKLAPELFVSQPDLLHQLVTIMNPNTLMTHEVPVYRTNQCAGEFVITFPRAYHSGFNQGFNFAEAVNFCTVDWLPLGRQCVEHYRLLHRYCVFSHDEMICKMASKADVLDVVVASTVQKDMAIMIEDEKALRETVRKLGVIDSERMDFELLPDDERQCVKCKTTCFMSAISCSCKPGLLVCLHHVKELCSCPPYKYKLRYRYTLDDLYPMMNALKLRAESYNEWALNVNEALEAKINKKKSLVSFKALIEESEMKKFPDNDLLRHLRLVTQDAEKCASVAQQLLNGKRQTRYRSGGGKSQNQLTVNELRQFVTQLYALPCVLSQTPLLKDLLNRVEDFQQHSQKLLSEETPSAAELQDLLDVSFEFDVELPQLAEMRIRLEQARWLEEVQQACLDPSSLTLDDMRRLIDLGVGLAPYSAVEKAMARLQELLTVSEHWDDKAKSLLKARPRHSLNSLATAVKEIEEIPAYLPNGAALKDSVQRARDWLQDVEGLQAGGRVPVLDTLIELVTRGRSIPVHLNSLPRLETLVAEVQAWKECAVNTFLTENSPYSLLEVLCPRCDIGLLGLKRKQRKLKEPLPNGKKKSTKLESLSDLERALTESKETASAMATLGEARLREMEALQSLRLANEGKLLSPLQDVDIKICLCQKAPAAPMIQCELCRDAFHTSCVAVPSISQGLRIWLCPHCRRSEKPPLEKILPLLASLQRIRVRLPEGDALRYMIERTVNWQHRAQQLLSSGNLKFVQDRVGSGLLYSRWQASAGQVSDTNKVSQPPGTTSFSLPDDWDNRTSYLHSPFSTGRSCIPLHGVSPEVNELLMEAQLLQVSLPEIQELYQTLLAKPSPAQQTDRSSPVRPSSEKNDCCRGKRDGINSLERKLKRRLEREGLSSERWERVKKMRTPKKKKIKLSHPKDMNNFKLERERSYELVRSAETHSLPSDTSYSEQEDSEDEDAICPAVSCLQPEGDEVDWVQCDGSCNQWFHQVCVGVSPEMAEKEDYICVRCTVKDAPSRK
# Assay: Primary screen for KDM5B Histone Demethylases FDH-coupled qHTS; note: nearly all actives have a fitted effect of over 70% in size; for activity change, negative = inhibition: 0% is about no effect
# Settings: FDH-coupled NADH fluorescence (FDH is formaldehyde dehydrogenase); series mostly up to 57.7 µM; activity change, negative = inhibition: at the top concentration
# Summary of the method: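 Compound dilutions met 200 nM (final) KDM5BΔAP for 10 min at room temperature before substrate addition. The substrate mix held 12.5 µM H3K4me3 with cofactors 25 µM α-ketoglutarate and 50 µM Fe²⁺. NADH signal gain over 30 min defined activity.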
# Potency is the fitted concentration of half-maximal effect.
SMILES,"activity change, negative = inhibition",Potency
Cc1nc(NC(C)C)sc1C(=O)Nc1ccccc1,-3.94% (inactive),
COC(=O)[C@@H]1Cc2ncn(Cc3ccccc3)c2CN1C(=O)CC(C)(C)C,12.1% [at 86.2 µM] (inactive),
Cc1occc1C(=O)NC1CCCN(Cc2ccc(CC(C)C)cc2)C1 (stereo not drawn),21.5% (inactive),
Cc1nc(Cc2nn3c(-c4cc(Cl)ccc4F)nnc3s2)cs1,10.3% (inactive),
CN(Cc1ccccc1)C(=O)C1(C)CCCc2cnc(Nc3cccnc3)nc21 (stereo not drawn),-27.2% [at 86.2 µM] (inactive),
CCN1C(=O)C2CC3(CCN(C(=O)c4nccn4C)CC3)CN2C1=O (stereo not drawn),-0.431% (inactive),
CCN(C(=O)Cc1coc2ccc(C)cc12)c1ccccc1,0.649% (inactive),
O=C(NCCCn1ccnc1)c1ccc(-c2ncc3cnc(-c4cccc(F)c4)cn23)cc1,,17.8 µM (active)
O=[S+]1([O-])NCC2(CCCN(Cc3ccncc3)C2)Oc2ncccc21 (stereo not drawn),-20% [at 115 µM] (inactive),
Cc1nc(-c2cn(C3CCCN(C(=O)c4cccs4)C3)nn2)no1 (stereo not drawn),13% (inactive),
Cc1nc(C)c(C(=O)C2=C(O)C(=O)N(CCN3CCOCC3)C2c2ccc(C(C)(C)C)cc2)s1 (stereo not drawn),-23% (inactive),
O=C(Cc1cccn1-c1ccccc1)N1CCOCC1,-6.08% (inactive),
Cc1cc(Nc2ccccc2)n2nc(Cc3ccc(Cl)cc3)nc2n1,19.8% (inactive),
CN(C)C(=O)NC1CCN(c2nc3ncccc3o2)CC1,,31.6 µM (active)
COc1cccc(-c2nc(N3CCOCC3)cc3c2CN(CC2CC2)C3=O)c1,,39.8 µM (active)
O=C(Nc1ccc(F)cc1)C1=C(N2CCCC2)c2ccccc2S1(=O)=O,-3.03% (inactive),
O=C(Nc1cccc(F)c1)c1cc2n(n1)CC(c1ccc(Cl)cc1)OC2 (stereo not drawn),,22.4 µM (active)
Cc1cccc(CN2CCc3nc(C(=O)Nc4ccc(Cl)cc4)oc3CC2)c1,,31.6 µM (active)
CN(c1ccccc1)c1cc(=O)c2ccnc(NC3CCOCC3)c2o1,-2.58% [at 86.2 µM] (inactive),
CCCS(=O)(=O)N1CCC(Cc2nc(-c3cccnc3)n[nH]2)C1 (stereo not drawn),-11.3% (inactive),
COC(=O)c1ccc(C(=O)OCc2nc(N)c3ccccc3n2)cc1,8.43% (inactive),
Cc1ccc(NC(=O)c2ccc(F)cc2Cl)nc1,-6.56% (inactive),
CCOC(=O)c1oc2cc(OC(C)=O)ccc2c(=O)c1-c1ccc(OC)cc1,-2.04% (inactive),
Cc1ccc(S(=O)(=O)NC(=O)c2cccc(C)c2)cc1,-7.21% (inactive),
COCCSCC(=O)N1CCOC(C)(C)C1,26.5% (inactive),
COCCN1C(=O)c2cccn2CC1CNC(=O)c1ccccc1F (stereo not drawn),-17.1% (inactive),
CCc1ccc(N(CC)C(=O)C(=O)c2c[nH]c3ccccc23)cc1,-2.57% (inactive),

SMILES,"activity change, negative = inhibition",Potency
Cc1cnc(C)c(N2CCN(C(=O)C3CCC(=O)N(CCc4cccc(F)c4)C3)CC2)n1 (stereo not drawn),0.442% (inactive),
CC(C)NC(=O)c1ccccc1NC(=O)C(Cl)Cl,-10.1% (inactive),
CCOc1ccccc1NC(=O)Cn1nnc(C(=O)NCc2cccs2)c1N,6.8% (inactive),
O=C(NCCc1nc2ccccc2[nH]1)c1ccc(N2CCCN(Cc3ccccc3)C2=O)cc1,2.86% (inactive),
CC(C)NC(NC(=O)c1ccc(C(C)(C)C)cc1)C(Cl)(Cl)Cl (stereo not drawn),9.93% (inactive),
COc1ccc(C(=O)N[C@@H]2C[C@H](COc3cccc(C)n3)[C@@H](O)[C@H]2O)cc1,-15.3% [at 86.2 µM] (inactive),
Cc1cc(NC(=O)Nc2c(C3=CCCCC3)c(C)nn2C)ccc1Br,-2.95% (inactive),
COc1cccc(N2C(=O)NC(=NC3CCCC3)C23CCN(C(=O)c2ccc(C)cc2)C3)c1 (stereo not drawn),6.94% [at 115 µM] (inactive),
Cc1ccc(NC(=O)Cn2cccc2-c2nc(-c3ccc4c(c3)OCO4)no2)cc1Cl,3.09% (inactive),
CCc1ccccc1NC(=O)c1cc(C)nc2ccccc12,3.59% (inactive),
COc1ccc(-c2[nH]ncc2CN2CCCC(C(=O)NCc3ccccc3)CCNC(=O)CC2)cc1 (stereo not drawn),-19.8% (inactive),
Cc1ccc(C2(O)CCN(c3nccc(CCC(F)(F)F)n3)CC2)nc1,,22.4 µM (active)
O=C1c2cnc(-c3ccccc3)nc2OCCN1c1ccccc1,-26.1% [at 86.2 µM] (inactive),
O=[N+]([O-])c1cc(C(F)(F)F)ccc1NCCc1ccncc1,32.7% (inactive),
COc1ccccc1-c1noc(COC(=O)c2ccc3c(c2)NC(=O)CS3)n1,-20.1% (inactive),
NC(=O)c1cccc(-c2ncc3c(n2)OCCN(Cc2ccccc2)C3=O)c1,-15.6% [at 86.2 µM] (inactive),
CNC(=O)c1cccc(CNC(=O)C=C(C)C)c1,-5.74% (inactive),
Cn1cc(-c2cnc3n[nH]c(-c4ccccc4)c3n2)cn1,,35.5 µM (active)
CCN1CCC(N(C(=O)c2cc3ccccc3n2C)C2CC2)CC1,0.923% (inactive),
COc1ccc(-c2nccc3c(=O)cc(N(C)c4ccccc4)oc23)cn1,-25.8% [at 86.2 µM] (inactive),
CC(C)(C#N)C(=O)NCCc1ccc(OCc2ccccc2)cc1,18% (inactive),
Cc1cc(NC(=O)CCSc2nnc3c(Cl)cc(C(F)(F)F)cn23)no1,-3.18% (inactive),
Cc1cc(C(=O)NCCc2ccc(Cl)cc2)n(-c2ccccc2)n1,21.8% (inactive),
c1cnc2nc(C3CCCCN3)[nH]c2c1 (stereo not drawn),31.4% [at 230 µM] (inactive),
Cc1ccc(-c2ccc3nnc(CNC(=O)c4ccncc4)n3n2)cc1C,,28.2 µM (active)
Cc1cccc(C(=O)N2CCN(S(=O)(=O)N3CCCCC3)CC2)c1,32.8% (inactive),
